Menin MLL FP TR – menin-MLL binding inhibition, Texas Red mutant peptide; O00255; Menin + Texas Red MLL mutant peptide, fluorescence polarization; Potency, µM (titrated, usually from 61.6 µM), for inactives: at the highest dose FP activity change, negative = inhibition, hits mostly inhibitors; 0.23% of 270,000 active; AID 1768; active means well fitted inhibition curve with a large enough effect in the polarisation, with a control signal flat, not every such curve was filed as active; inconclusive means small, poorly fitted or top-dose-only effect, or effect the other way, or a change in a side signal; inactive means no such curve, though single readings can be large or run the other way; the % refers to the polarisation; further: potency means the concentration at half of the fitted maximal effect; % of control where 0% means no effect
Target sequence (O00255 whole entry, looked up): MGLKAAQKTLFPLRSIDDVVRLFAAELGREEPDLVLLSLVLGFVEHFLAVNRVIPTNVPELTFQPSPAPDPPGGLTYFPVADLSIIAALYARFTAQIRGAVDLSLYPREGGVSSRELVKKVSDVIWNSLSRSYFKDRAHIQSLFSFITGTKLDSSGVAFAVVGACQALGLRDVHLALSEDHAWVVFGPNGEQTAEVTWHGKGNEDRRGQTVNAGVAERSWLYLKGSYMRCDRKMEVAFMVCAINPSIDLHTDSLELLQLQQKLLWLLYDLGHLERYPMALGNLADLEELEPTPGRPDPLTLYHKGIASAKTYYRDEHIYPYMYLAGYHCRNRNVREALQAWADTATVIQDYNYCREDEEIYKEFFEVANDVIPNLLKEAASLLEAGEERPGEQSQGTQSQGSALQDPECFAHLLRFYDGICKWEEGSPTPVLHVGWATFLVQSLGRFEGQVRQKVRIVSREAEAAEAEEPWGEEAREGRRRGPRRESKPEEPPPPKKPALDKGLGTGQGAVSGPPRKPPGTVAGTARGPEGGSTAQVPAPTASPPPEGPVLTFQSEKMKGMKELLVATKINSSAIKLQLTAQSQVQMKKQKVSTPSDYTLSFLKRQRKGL
Menin-MLL FL inh – menin-MLL binding inhibition, fluorescein peptide; Fluorescence polarization, fluorescein-MLL peptide displacement from menin; FP activity change, % at 61.4 µM; 290,000 tested, under 10 active; active means well fitted curve in the direction sought with a large enough effect in the polarisation, not every such curve was filed as active; inconclusive means small, poorly fitted or top-dose-only effect, or effect the other way, or a change in a side signal; inactive means no such curve, though single readings can be large or run the other way; the % refers to the polarisation; further: % of control where 0% means no effect
mIDH1 inhibitor – inhibitors of human mutant IDH1 R132H; IDH1-R132H enzyme, NADPH consumption, diaphorase/resazurin fluorescence; Potency, µM (doses to about 76.6 µM), inactives show at the highest dose activity change, negative = inhibition, actives largely listed as inhibitors; O75874; AID 602179; 0.093% of 390,000 active; active means well fitted inhibition curve with a large enough effect; inconclusive means small, poorly fitted or top-dose-only effect; inactive means no such curve, though single readings can be large or run the other way; further: potency means the concentration at half of the fitted maximal effect; on the % scale 0 is the no-effect control and ±100 the full control effect; nearly all actives have a fitted effect of over 65% in size
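IDH1-R132H (0.5 ug/mL) preincubated 30 min with compound, then NADPH (0.016 mM) and alpha-KG (2 mM) added; 80 min at RT, pH 7.5. Remaining NADPH coupled via diaphorase/resazurin to fluorescence (540/590 nm); concentration-response curves normalized to no-enzyme control.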
MLL CXXC-DNA inh – MLL CXXC-DNA interaction inhibition. MLL-CXXC / FITC-HOXA9 DNA fluorescence polarization. Potency, µM (doses to about 115 µM), inactives show at the top dose activity change, negative = inhibition, hits mostly inhibitors. 0.037% of 290,000 active. AID 2662; active means well fitted inhibition curve with a large enough effect in the polarisation, with a control signal flat, not every such curve was filed as active; inconclusive means small, poorly fitted or top-dose-only effect, or effect the other way, or a change in a side signal; inactive means no such curve, though single readings can be large or run the other way; the % refers to the polarisation; further: potency means the concentration at half of the fitted maximal effect
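Steps: dispense CXXC domain solution (7 uM) → pin compounds or unlabeled HOX-A9 DNA control → 5 min ambient → add FLSN-HOX-A9 solution (50 nM) → spin → 30 min ambient → fluorescence polarization. Tris pH 7.5/NaCl/DTT/BSA buffer.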
LDHA inh – inhibitors of human lactate dehydrogenase A | P00338 | 0.15% of 480,000 active | purified LDHA, NADH/diaphorase-resazurin fluorescence; active compounds read low | activity change, % (values are at about 110 or 230 µM); in the data active means activity change below about -30%; inconclusive means mostly about -25% to -30%;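 further: plate controls were DMSO wells for no effect and wells without enzyme for full effect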
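Human LDH5 (2 nM) was incubated with 0.06 mM NADH and 0.2 mM pyruvate for 5 min at room temperature in Tris pH 7.4. Remaining NADH was coupled through diaphorase/resazurin, and resorufin fluorescence was read at 0 and 20 min.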
pAkt inh – inhibitors of Akt phosphorylation. Neuro2A IGF-stimulated pAkt S473 HTRF, 20 min; active compounds read low. activity change, % for hits at 50 µM. 0.32% of 360,000 active; in the data active means activity change below about -80%; inconclusive means mostly about -51% to -80%; further: on the % scale 0 is the no-effect control and ±100 the full control effect
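Single-point screen (50 µM final compound) in Neuro2A cells stimulated 20 min with 6 nM IGF at 37 deg C. After lysis, Ser473-phosphorylated Akt read by HTRF (ex 330 nm, em 615/665 nm) as the 665/615 ratio.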
Starred values were filed as active, the others as inactive; i = inactive; ? = inconclusive; . = no result shown. Sampled rows, rich in hits. Any-hit rate of the full collection: about 0.54%.

SMILES | Menin MLL FP TR | Menin-MLL FL inh | mIDH1 inhibitor | MLL CXXC-DNA inh | LDHA inh | pAkt inh
O=C1CC(N2CCN(c3nc4ccccc4s3)CC2)C(=O)N1Cc1cccs1 (configuration not stated) | -2% | 2 | 1% | 6% | -14 | -143%*
Cc1nonc1NC(=O)CSc1nc2cc(Cl)ccc2c2c1CCCC2 | 8% | 6 | -1% | 3% | -2 | -94%*
CCN1CCN(CCOc2ccccc2-c2ccccc2)CC1 | -23% | 1 | -3% | ? | -34* | i
N#CC1=C(N)C2=CCCC[C@H]2[C@H](c2ccccc2)C1(C#N)C#N | 10% | ? | 23µM* | 0% | 4 | i
Cc1cccc(NCc2ccccc2O)c1 | 19% | 3 | 3% | 6% | 0 | -101%*
Nc1c(S(=O)(=O)O)cc(Nc2ccc(Cl)cc2)c2c1C(=O)c1ccccc1C2=O | ? | 0 | . | . | . | .
Cc1cccc(Cn2c(N3CCN(CC(N)=O)CC3)nc3c2c(=O)[nH]c(=O)n3C)c1 | . | . | . | . | 5 | .
Cc1cccc(NC(=O)c2cc(=O)c3ccccc3o2)n1 | 9% | 3 | 14% | 1% | -13 | -116%*
COc1cccc(N(CC(=O)NC(C)c2ccccc2)S(C)(=O)=O)c1 (configuration not stated) | -18% | 3 | 4% | 11% | -2 | -119%*
N#CC1=C(N)OC2=C(C(=O)CCC2)C1c1ccc(C(F)(F)F)cc1 (configuration not stated) | . | . | . | . | 8 | .
O=C(Oc1ccc(-c2nccc(-c3ccccn3)n2)cc1)c1cccc(C(F)(F)F)c1 | 29% | 4 | 6% | 0% | -5 | -96%*
CCCCCCc1ccc(/C(C)=C/C(=O)O)cc1 | . | . | . | . | -2 | .
Cc1[nH][nH]c(=O)c1C(c1ccc(OCc2ccccc2)cc1)c1c(C)[nH][nH]c1=O | . | . | . | . | 27 | .
Cc1ccc(S(=O)(=O)Nc2ccc(S(=O)(=O)Nc3ncccn3)cc2)cc1 | 4% | -1 | 4% | -9% | -4 | i
CSc1nc(C)c2c(n1)N(c1ccc(F)cc1)CC2 | -2% | 0 | -1% | 9% | 0 | -111%*
O=C(C[n+]1ccc(CCSc2ccc(F)cc2)cc1)c1ccccc1 | 18µM* | ? | -6% | 32% | 3 | i
CCc1nn2c(ncc3c(=O)n(-c4ncn[nH]4)ccc32)c1-c1ccc(F)cc1 | . | . | . | . | 2 | .
Cc1ccc(Cn2nc(C)c3cc(C(=O)N4CCN(CC(=O)N5CCCC5)CC4)sc32)cc1 | . | . | . | . | -2 | .
O=C(c1ccccc1)C1CCN(C(=O)/C=C/c2ccccc2F)CC1 | . | . | . | . | 0 | .
CC1(C)Oc2ccc3ccc(=O)oc3c2/C(=C/Nc2ccc(O)cc2)C1=O | ? | 5 | -4% | 0% | -11 | i
O=C1CC(c2ccc(F)cc2)Cc2nc(NCc3ccco3)ncc21 (configuration not stated) | 7% | 0 | 3% | 7% | -5 | -84%*
O=C(/C=C/c1ccccc1)c1ccccn1 | -14% | 4 | 8% | 4% | 15 | -119%*
CC(C)CC(=O)Nc1cccc(-c2cn3ccsc3n2)c1 | 14% | 4 | 4% | 4% | -6 | i
O=C(Nc1ccccc1F)N(Cc1ccc(F)cc1)Cc1nc2ccccc2c(=O)[nH]1 | 11% | 2 | ? | -5% | -4 | i
CCOc1ccccc1CN1CCCCCC1c1sccc1C (configuration not stated) | . | . | . | . | -31* | .
SMILES | Menin MLL FP TR | Menin-MLL FL inh | mIDH1 inhibitor | MLL CXXC-DNA inh | LDHA inh | pAkt inh
Cc1noc(NS(=O)(=O)c2ccc(NC(=O)C34CC5CC(C3)CC(n3cnc(Cl)n3)(C5)C4)cc2)c1C | -4% | . | 2% | 0% | -4 | i
Cc1ccc2c3c(c(SCC(=O)Nc4nonc4C)nc2c1)CCCC3 | ? | 2 | 0% | 2% | -1 | i
COc1ccccc1N1C(=O)CCC1(C#N)c1ccccc1 (configuration not stated) | -20% | -2 | 0% | 7% | -2 | -107%*
Clc1ccccc1Sc1cnc2ccccc2n1 | 7% | 2 | 2% | 6% | -1 | -91%*
O=C1CCCC/C1=C\Nc1ccc(O)cc1 | 32µM* | 1 | 16% | 4% | 29 | .
CS(=O)(=O)NCCSCc1ccc(Cl)cc1 | 1% | 3 | 1% | -5% | -5 | -108%*
O=C1CCCC/C1=C/Nc1ccc(S(=O)(=O)Nc2ncccn2)cc1 | -5% | 6 | -2% | -2% | -3 | -120%*
COc1ccccc1CN(C)C(=O)c1n[nH]c(=O)c2ccccc12 | . | . | . | . | -1 | .
COc1ccc(N(C(=O)c2ccco2)C(C(=O)NC2CCCC2)c2ccc(N(C)C)cc2)cc1 (configuration not stated) | -11% | 2 | -2% | 2% | 3 | i
C=CCNC(=O)C1CCN(S(=O)(=O)c2ccccc2)CC1 | -1% | 13 | -4% | -1% | -4 | -95%*
CCOc1ccc2nc3c(cc2c1)CN(CCOC)C(=NC)S3 | 3% | -2 | -8% | -2% | 0 | -88%*
Clc1cccc(CN2CCN(Cc3ccco3)CC2)c1 | ? | -6 | 10% | -23% | -21 | i
CCc1ccc(N(C(=O)c2ccco2)C(C(=O)NC2CCCC2)c2ccncc2)cc1 (configuration not stated) | -23% | -2 | -11% | 5% | 0 | i
CCNc1c(NC(=O)Nc2ccc(OC)cc2)c(=O)oc2ccccc12 | . | . | . | . | 2 | .
O=C(Nc1nc(-c2ccccc2)cs1)C1c2ccccc2Oc2ccccc21 | 18µM* | 3 | 7% | 11% | -3 | i
Cc1ccc(C(=O)CSc2nc3ccccc3c(=O)n2-c2ccccc2)s1 | 11% | -1 | 0% | 4% | -3 | -100%*
COc1ccccc1OCc1ccc(C(=O)OC2CCCCC2)o1 | . | . | . | . | 7 | .
Cc1cc(C(=O)CN2CCC(C(=O)c3ccccc3)CC2)c(C)n1C(C)C | . | . | . | . | -5 | .
CC(C)(C)c1cc(Oc2cc(C(C)(C)C)cc(C(C)(C)C)c2O)c(O)c(C(C)(C)C)c1 | . | . | . | . | 7 | .
C=CCn1c(SCc2coc(-c3ccc(C)cc3C)n2)nnc1C1CCS(=O)(=O)C1 (configuration not stated) | . | . | . | . | -4 | .
O=C(Nc1ccc(Cl)c(Cl)c1)Nc1nnc(CC2=CCCCC2)s1 | 25µM* | 1 | 4% | -1% | -3 | i
CC(C)C(C#CCN1CCCCC1)(c1ccccc1)c1ccccc1 | . | . | . | . | 7 | .
CCCCOc1ccc(-c2c(C#N)c(N)nc(SCC(N)=O)c2C#N)cc1 | 13µM* | 2 | 1% | -6% | -14 | i

High-throughput results from PubChem BioAssay.
